Results from the supplement of paper PMC8975748.
Structures can show the parent of a compound that is named as a salt.

These compounds were tested on Saccharomyces cerevisiae BY4741 SeMeCo community (assay: z-score of subpopulation abundance vs DMSO median, subpopulation auxotrophic for HM; higher = larger share of this subpopulation than in DMSO controls). Settings: 10 µM; 24 h; SM minimal medium; subpopulation (auxotrophy): HM.
Protocol: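 Fluorescent four-plasmid SeMeCo (self-establishing metabolically cooperating S. cerevisiae BY4741 community; plasmids pH-mRuby2, pL-mWasabi, pU-eCFP, pM-TagRFP657) was grown 24 h in minimal SM medium with each Selleck FDA-approved drug at 10 µM in 384-well plates. Cells were fixed and imaged by high-content confocal microscopy. For each auxotrophic subpopulation (and the prototroph), a z-score gives the deviation from the DMSO vehicle-control population median.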

Row | Structure (SMILES) | z-score of subpopulation abundance
1 | C=C(C)[C@H]1Cc2c(ccc3c2O[C@@H]2COc4cc(OC)c(OC)cc4[C@@H]2C3=O)O1 [Rotenone (Barbasco)] | 0.89
2 | C=CCN1C[C@H](C(=O)N(CCCN(C)C)C(=O)NCC)C[C@@H]2c3cccc4[nH]cc(c34)C[C@H]21 [Cabergoline] | -0.83
3 | COc1ccc(C(CN(C)C)C2(O)CCCCC2)cc1 (stereo not given) [Venlafaxine HCl] | -0.61
4 | CN1[C@@H]2C[C@@H](OC(=O)[C@H](CO)c3ccccc3)C[C@H]1[C@@H]1O[C@@H]12 [Scopolamine HBr trihydrate] | -1.19
5 | CNC1CC(N)C(O)C(OC2OC(CO)C(O)C3OC4(OC(C(N)CO)C(O)C(O)C4O)OC23)C1O (stereo not given) [Hygromycin B] | -1.16
6 | CC(=O)OCC1=C(C(=O)O)N2C(=O)C(N)C2SC1 (stereo not given) [7-Aminocephalosporanic acid] | -0.48
7 | COc1ccc2c3c([nH]c2c1)C(C)=NCC3 [Harmaline] | 3.18
8 | C#C[C@]1(O)C=C[C@H]2[C@@H]3CCC4=CC(=O)CC[C@@H]4[C@H]3CC[C@@]21CC [Gestodene] | 0.34
9 | O=c1cccc2n1C[C@@H]1CNC[C@H]2C1 [Cytisine] | 0.02
10 | CCOC(=O)Nc1ccc(NCc2ccc(F)cc2)cc1N [Retigabine 2HCl] | 0.88
11 | CN(C)C(=O)Oc1ccc[n+](C)c1 [Pyridostigmine Bromide] | 0.07
12 | N[C@@H]1C[C@H]1c1ccccc1 [Tranylcypromine (2-PCPA) HCl] | -0.71
13 | C=CC[C@]1(O)CC[C@H]2[C@@H]3CCC4=CC(=O)CCC4=C3C=C[C@@]21C [Altrenogest] | -0.25
14 | CC(C)N(CCC(C(N)=O)(c1ccccc1)c1ccccn1)C(C)C (stereo not given) [Disopyramide] | 0.08
15 | C[C@@H]1O[C@@H](O[C@H]2C[C@@H](O)[C@]3(CO)[C@H]4[C@H](O)C[C@]5(C)[C@@H](C6=CC(=O)OC6)CC[C@]5(O)[C@@H]4CC[C@]3(O)C2)[C@H](O)[C@H](O)[C@H]1O [Ouabain] | -0.63
16 | CCCCCCCCCCCCCCCC[n+]1ccccc1 [Cetylpyridinium Chloride] | 12.4
17 | CC(NC(C)(C)C)C(=O)c1cccc(Cl)c1 (stereo not given) [Amfebutamone (Bupropion) HCl] | -0.38
18 | CN1[C@@H]2CC[C@H]1C[C@@H](OC(=O)[C@H](CO)c1ccccc1)C2 [Hyoscyamine] | -0.73
19 | COC(=O)C1=CCCN(C)C1 [Arecoline HBr] | 0.08
20 | NCCc1c[nH]c2ccc(O)cc12 [Serotonin HCl] | 0.16

Row | Structure (SMILES) | z-score of subpopulation abundance
21 | CC[N+](C)(CC)CCOC(=O)C(O)(c1ccccc1)c1ccccc1 [Methylbenactyzine Bromide] | 0.02
22 | CN(C)C(=O)Oc1cccc([N+](C)(C)C)c1 [Neostigmine Bromide] | -0.54
23 | CCC1=C[C@H]2CN3CCc4c([nH]c5ccccc45)[C@](C(=O)OC)(C2)[C@H]13 [Catharanthine] | -0.61
24 | NC(=O)CN1CCCC1=O [Piracetam] | 1.21
25 | CN1c2ccccc2C(NCCCCCCC(=O)O)c2ccc(Cl)cc2S1(=O)=O (stereo not given) [Tianeptine sodium] | -0.51
26 | O=C(O[C@H]1C[N+]2(CCCOc3ccccc3)CCC1CC2)C(O)(c1cccs1)c1cccs1 [Aclidinium Bromide] | -0.01
27 | COc1ccc(C(CN(C)C)C2(O)CCCCC2)cc1 (stereo not given) [Venlafaxine] | -0.77
28 | CCN1CC2(OC(=O)c3ccccc3NC(C)=O)CCC(OC)C34C1C(CC23)C1(O)CC(OC)C2CC4C1(O)C2OC (stereo not given) [Lappaconitine] | -0.28
29 | N#Cc1nn(-c2c(Cl)cc(C(F)(F)F)cc2Cl)c(N)c1[S+]([O-])C(F)(F)F (stereo not given) [Fipronil] | -0.23
30 | CC1(C)SC2C(N)C(=O)N2C1C(=O)O (stereo not given) [6-Aminopenicillanic acid] | 0.18
31 | CCN(C)C(=O)Oc1cccc([C@H](C)N(C)C)c1 [Rivastigmine] | -0.34
32 | CN(C)[C@@H]1C(=O)C(C(N)=O)=C(O)[C@@]2(O)C(=O)C3=C(O)c4c(O)cccc4[C@@](C)(O)[C@H]3[C@H](O)[C@@H]12 [Oxytetracycline (Terramycin)] | 0.64
33 | CC[C@@]1(O)C(=O)OCc2c1cc1n(c2=O)Cc2cc3ccccc3nc2-1 [Camptothecin] | 0.23
34 | CC(C)(O)C(Cl)(Cl)Cl [Chlorobutanol] | -0.53
35 | O=c1[nH]c2ccccc2n1CCCN1CCC(n2c(=O)[nH]c3cc(Cl)ccc32)CC1 [Domperidone] | 0.27
36 | Nc1nc(N)nc(NC2CC2)n1 [Cyromazine] | 0.9
37 | CC(C)=CCOc1c2occc2cc2ccc(=O)oc12 [Imperatorin] | 1.29
38 | COc1ccc2c(c1)[C@]13CCCC[C@@H]1[C@H](C2)N(C)CC3 [Dextromethorphan hydrobromide hydrate] | 0.71
39 | C[N+]1(C)[C@@H]2C[C@@H](OC(=O)[C@H](CO)c3ccccc3)C[C@H]1[C@@H]1O[C@@H]12 [Methscopolamine] | 0.16
40 | COc1ccc(C=O)cc1 [p-Anisaldehyde] | -0.95
